Results reported in PubChem BioAssay (NCI).
This is part of a sample that, as a whole, favours compounds with a hit. Of some 83,000 tested, about 20% had one in any assay.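 For each line, cells grew in 96-well plates with the test compound present at a single concentration for 48 hours.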 Active and inactive are the calls of the source. The calls were made as follows: active = growth percent below 10; inactive = the rest.

test system: MDA-MB-468 breast; assay: NCI-60 one-dose screen, 48 h (100 = growth as untreated, 0 = no growth, -100 = all killed); settings: 10 µM unless noted

Row | Structure (SMILES) | growth
1 | COc1cc(-c2nn(-c3ccc(C(=O)O)cc3)cc2C(=O)O)ccc1O | 103% (inactive)
2 | O=C(COc1ccc(/C=C2\SC(=O)NC2=O)cc1)Nc1ccc(C(=O)/C=C/c2cc3ccccc3nc2Cl)cc1 | 20.6% (inactive)
3 | C[C@@H](Oc1cc(-n2cnc3ccc(CN4CCN(C)CC4)cc32)sc1C(N)=O)c1ccccc1C(F)(F)F | 6.59% (active)
4 | C[C@@H](Oc1ccc(C(=O)NS(=O)(=O)C(C)(C)C)cc1C(F)(F)F)c1ccc(Oc2ccccc2)cn1 | -13.5% (active)
5 | CCOCC(O)(c1ccc(Cl)cc1)c1ccc(Cl)cc1 | 102% (inactive)
6 | COc1ccc([C@@H]2C(=O)N(c3cc(OC)c(OC)c(OC)c3)[C@H]2c2ccc(OC)c(O)c2)cc1 | -4.45% (active)
7 | COc1ccc2c(ccn2C(=O)N2c3ccccc3Sc3ccccc32)c1 | 21.8% (inactive)
8 | Cc1cc(OCc2ccc(C(F)(F)F)cc2)c2c(c1)C(=O)C=C(NCCN1CCCC1)C2=O | 51.3% (inactive)
9 | CC(=O)CC[C@H]1C(=O)N[C@@H](C(C)C)C(=O)N[C@@H](Cc2cc(O)cc(F)c2)C(=O)N2CCC[C@H](N2)C(=O)O[C@H](/C(C)=C/C=C/C(=O)OC(C)(C)C)C/C=C/C=C/[C@H](O)[C@H](C)[C@H]1O | 15.1% (inactive)
10 | CCCCCCCCN(CCO)CCCCCCCC | 98.7% (inactive)
11 | Oc1ccc2c(=S)cc(-c3ccc(Br)cc3)oc2c1O | -2.5% (active)
12 | O=C(CSc1nccc(Nc2cccc3ccccc23)n1)c1ccc(Cl)cc1 | 98.5% (inactive)
13 | O=C(NCc1cccc(C(F)(F)F)c1)[C@H](CCC(=O)N1CCN(C2CCCCC2)CC1)N1C(=O)[C@@H](N2C(=O)OC[C@@H]2c2ccccc2)[C@H]1/C(Cl)=C/c1ccccc1 | -5.16% (active)
